Laboratory results: PubChem BioAssay (Tox21)
“And” between values parts separate entries of the source, which are not always exact repeats. Equal values may be shown once. Records with an inconclusive call do not appear. A structure can be active in one record and inactive in another. The source made the active and inactive calls. Unless noted, calls follow the shape of the dose curve; as a rule, active = well fitted curve in the direction sought with a large enough effect in the repeat runs; inconclusive = weak or mixed curves; inactive = no such curve, though single readings can be large; an effect the other way counts as inactive or inconclusive.

Experiments:
[1] = qHTS assay to identify small molecule antagonists of the estrogen related receptor (ERR) signaling pathway from Tox21 library - cell viability counter screen (AID 1224834); also: nearly all actives have a fitted effect of over 30% in size
Outline: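 ERR cells, 2,000/well; 6 h settle at 37 C/5% CO2; pin-tool compound transfer in DMSO; 17.5 h at 37 C; CellTiter-Fluor, 30 min; fluorescence intensity.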

[2] = target: Luciferin 4-monooxygenase (Photinus pyralis) (UniProt P08659); experiment: qHTS assay to identify small molecule inhibitors of firefly luciferase (AID 1224835); also: nearly all actives have a fitted effect of over 25% in size
Outline: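 Inhibition of purified Photinus luciferase is measured by luminescence. Substrate levels (D-luciferin, ATP) sit at their KM values. Each compound is tested in a concentration series.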

[3] = qHTS assay to identify small molecule agonists of the constitutive androstane receptor (CAR) signaling pathway - cell viability counter screen (AID 1224836); also: nearly all actives have a fitted effect of over 45% in size
Outline: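 Using CellTiter-Fluor, viability of HepG2 cells harbouring hCAR and CYP2B6-2.2kb was measured following 23 h incubation with a 15-concentration compound series plus PK11195 (0.75 uM final).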

[4] = qHTS assay to identify small molecule antagonists of the constitutive androstane receptor (CAR) signaling pathway - cell viability counter screen (AID 1224837); also: nearly all actives have a fitted effect of over 45% in size
Outline: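 Viability was measured with CellTiter-Fluor in a HepG2 line carrying stably transfected hCAR and a CYP2B6-2.2kb construct. Cells were exposed for 23 hr at 37 C to 15 compound concentrations with 50 nM CITCO as agonist.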

[5] = target: Nuclear receptor subfamily 1 group I member 3 (Homo sapiens) (UniProt Q14994); experiment: qHTS assay to identify small molecule antagonists of the constitutive androstane receptor (CAR) signaling pathway (AID 1224838);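 also: HepG2 cells stably expressing hCAR with CYP2B6 luciferase reporter stimulated by CITCO; nearly all actives have a fitted effect of over 40% in size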; also: potency is read from the fitted curve at half-maximal effect
Outline: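 Antagonist mode used CITCO at a final 50 nM to activate CAR in human hepatoma HepG2 cells carrying stable hCAR and a 2.2 kb CYP2B6 promoter-luciferase construct. Compounds were tested at 15 concentrations over 24 h, with luminescence as the end point.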

[6] = target: Nuclear receptor subfamily 1 group I member 3 (Homo sapiens) (UniProt Q14994); experiment: qHTS assay to identify small molecule agonists of the constitutive androstane receptor (CAR) signaling pathway (AID 1224839); also: nearly all actives have a fitted effect of over 15% in size
Outline: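 Double-stable HepG2 cells (hCAR, CYP2B6-2.2kb) seeded 4 h before compound addition. Exposure 24 h with 0.75 uM PK11195 final. Luciferase detected by ONE-Glo.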

[7] = qHTS assay to identify small molecule antagonists of the estrogen related receptor signaling pathway with the pleiotropic PPARgamma coactivator (PGC) from Tox21 10K library - cell viability counter screen (AID 1224840; active = well fitted cell-killing curve with a large enough effect in the repeat runs, not every such curve was filed as active; also: nearly all actives have a fitted effect of over 40% in size)
Outline: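 Multiplexed viability counter screen in the PGC/ERR cell line: cells treated with DMSO-dissolved compounds for 17.5 hours at 37 C, then viability measured as CellTiter-Fluor fluorescence.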

[8] = qHTS assay to identify small molecule antagonists of the estrogen related receptor signaling pathway with the pleiotropic PPARgamma coactivator (PGC) from Tox21 10K library (AID 1224841; call rule not given here; also: actives are mostly falling curves and most rising ones were filed inactive; nearly all actives have a fitted effect of over 50% in size)
Outline: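 Steps: plate 2,000 PGC/ERR cells per well; incubate 6 h at 37 C with 5% CO2; transfer compounds from DMSO stocks by pin tool; incubate 18 h at 37 C; add One-Glo; measure luminescence 30 min later.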

[9] = qHTS assay to identify small molecule agonists of the estrogen related receptor signaling pathway with the pleiotropic PPARgamma coactivator (PGC) from Tox21 10K library (AID 1224842); also: nearly all actives have a fitted effect of over 15% in size
Outline: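 Luminescence from One-Glo (30 min, room temperature) measured after PGC/ERR cells had 18 h at 37 C with pinned compound (23 nL in DMSO). Cells had been seeded at 2,000 per well and pre-incubated 6 h.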

[10] = target: Thyrotropin receptor (Homo sapiens) (UniProt P16473); experiment: qHTS assay to identify small molecule agonists of the thyroid stimulating hormone receptor (TSHR) signaling pathway (AID 1224843; calls by dose curve; also: nearly all actives have a fitted effect of over 45% in size)
Outline: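 A cell-based cAMP HTRF format was run in TSHR-transfected HEK293 cells, 800 per well. Treatment: 30 min, room temperature. Detection: 1 h with labelled cAMP and anti-cAMP cryptate. Concentration-response over 15 points, three replicates.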

[11] = qHTS assay to identify small molecule agonists of the hypoxia (HIF-1) signaling pathway - cell viability counter screen (AID 1224844; calls by dose curve; also: nearly all actives have a fitted effect of over 50% in size)
Outline: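 Cytotoxicity was measured in parallel with the HRE-driven beta-lactamase readout: after 17 hrs of compound exposure at 37C, HRE-bla ME-180 cells received CellTiter-Glo and luminescence was recorded 30 min later.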

[12] = qHTS assay to identify small molecule agonists of H2AX (AID 1224845; active = well fitted activation curve with a large enough effect in the signal ratio in the repeat runs, not every such curve was filed as active; the % refers to the signal ratio)
Outline: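 Phospho-H2AX Ser139 measured by HTRF (ex 320 nm; em 665 and 620 nm) after 24 hr antibody incubation. Compounds, 15 concentrations, 0.76% DMSO, were applied to CHO-K1 cells for 3hr at 37C before lysis.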

[13] = qHTS assay to identify small molecule agonists of the hypoxia (HIF-1) signaling pathway (AID 1224846; active = well fitted activation curve with a large enough effect in the signal ratio in the repeat runs, not every such curve was filed as active; the % refers to the signal ratio)
Outline: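 Compounds from the Tox21 10K library, dissolved in DMSO, are tested for induction of a hypoxia response element–controlled beta-lactamase reporter in ME-180 cells. Exposure lasts 17 hrs at 37C after a 5 hr settling period, followed by CCF4-AM FRET substrate.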

[14] = qHTS assay to identify small molecule agonists of H2AX - cell viability counter screen (AID 1224847; calls by dose curve; also: top concentration of the series differs between compounds; nearly all actives have a fitted effect of over 30% in size)
Outline: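 Quantitative HTS viability measurement: CHO-K1 wild-type cells in serum (10% FBS) medium, short 3 hr drug exposure at 37C with 0.76% DMSO, CellTiter-Glo luminescent detection.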

[15] = qHTS assay to identify small molecule antagonists of the estrogen related receptor (ERR) signaling pathway from Tox21 library (AID 1224848); also: nearly all actives have a fitted effect of over 50% in size
Outline: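 ERR cell line, 2,000 cells/well. 6 h settle, then compound (DMSO) added; 18 h at 37 C; ONE-Glo luminescence after 30 min RT.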

[16] = qHTS assay to identify small molecule agonists of the estrogen related receptor (ERR) signaling pathway from Tox21 library (AID 1224849; calls by dose curve; also: nearly all actives have a fitted effect of over 15% in size); conditions: ERR reporter cell line, ONE-Glo luciferase, 18 h
Outline: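 Cells carrying the ERR reporter were plated and allowed to settle for 6 h, exposed to library compounds for 18 h at 37 C, then lysed with ONE-Glo and luminescence measured.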

[17] = qHTS RealTime-Glo MT Cell Viability Assay in HepG2 cells - 24 hour (AID 1224867); also: nearly all actives have a fitted effect of over 50% in size
Outline: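 Compound treatment began 5 h after plating HepG2 cells (600/well) with NanoLuc luciferase and prosubstrate. Plates stayed at 37 C for 40 h; luminescence was captured at six time points, 0 h through 40 h.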

[18] = qHTS RealTime-Glo MT Cell Viability Assay in HEK293 cells - 32 hour (AID 1224868)
Outline: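 Quantitative high-throughput screen of the Tox21 10K library in HEK293: cells and RealTime-Glo reagents plated together, compound added at 5 h, luminescence monitored through 40 h at 37 C.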

[19] = A CellTox Green Cytotoxicity Assay to monitor cytotoxicity in HEK293 cells - 0 hour (AID 1224869); also: nearly all actives have a fitted effect of over 50% in size
Outline: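 Cells (HEK293, 600/well) and dye reagent are dispensed together. After 5 h at 37 C, 23 nL compound is pinned in. Plates stay at 37 C for 40 h with fluorescence read at 0h, 8h, 16h, 24h, 32h and 40h.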

[20] = qHTS assay to identify small molecule agonists of the estrogen related receptor signaling pathway with the pleiotropic PPARgamma coactivator (PGC) (AID 1224823)
Outline: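 In this quantitative high-throughput screen, an 18 h, 37 C treatment of PGC/ERR cells with compounds in DMSO preceded a One-Glo luminescence read taken after 30 min at room temperature.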
% is scaled to controls: 0 for no effect and ±100 for the full control effect.

Chain of Nuclear receptor subfamily 1 group I member 3 (Homo sapiens) (Q14994 whole entry, looked up): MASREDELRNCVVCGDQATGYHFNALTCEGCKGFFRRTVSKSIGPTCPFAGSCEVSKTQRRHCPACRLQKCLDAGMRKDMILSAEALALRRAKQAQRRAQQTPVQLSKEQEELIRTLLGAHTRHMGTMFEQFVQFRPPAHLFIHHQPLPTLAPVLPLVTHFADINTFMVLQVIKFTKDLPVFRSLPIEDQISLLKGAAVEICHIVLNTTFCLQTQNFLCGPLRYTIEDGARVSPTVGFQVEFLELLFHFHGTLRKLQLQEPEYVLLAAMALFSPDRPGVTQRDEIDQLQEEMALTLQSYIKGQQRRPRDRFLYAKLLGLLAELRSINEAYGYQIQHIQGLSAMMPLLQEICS
Chain of Luciferin 4-monooxygenase (Photinus pyralis) (P08659 whole entry, looked up): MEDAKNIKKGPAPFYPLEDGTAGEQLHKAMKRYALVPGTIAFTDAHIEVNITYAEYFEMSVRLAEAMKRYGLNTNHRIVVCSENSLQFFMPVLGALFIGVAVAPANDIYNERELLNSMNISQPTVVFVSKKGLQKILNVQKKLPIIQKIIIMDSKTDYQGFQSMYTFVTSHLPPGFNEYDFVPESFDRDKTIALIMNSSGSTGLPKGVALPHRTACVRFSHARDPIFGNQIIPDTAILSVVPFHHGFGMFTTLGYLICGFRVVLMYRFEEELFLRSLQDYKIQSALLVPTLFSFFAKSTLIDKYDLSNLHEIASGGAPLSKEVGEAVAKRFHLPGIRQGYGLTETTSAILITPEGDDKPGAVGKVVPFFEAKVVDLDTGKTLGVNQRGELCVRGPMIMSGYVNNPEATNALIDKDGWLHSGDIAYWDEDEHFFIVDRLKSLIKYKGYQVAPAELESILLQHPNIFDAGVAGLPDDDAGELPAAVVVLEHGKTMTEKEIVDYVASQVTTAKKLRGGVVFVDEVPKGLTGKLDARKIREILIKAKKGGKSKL
Chain of Thyrotropin receptor (Homo sapiens) (P16473 whole entry, looked up): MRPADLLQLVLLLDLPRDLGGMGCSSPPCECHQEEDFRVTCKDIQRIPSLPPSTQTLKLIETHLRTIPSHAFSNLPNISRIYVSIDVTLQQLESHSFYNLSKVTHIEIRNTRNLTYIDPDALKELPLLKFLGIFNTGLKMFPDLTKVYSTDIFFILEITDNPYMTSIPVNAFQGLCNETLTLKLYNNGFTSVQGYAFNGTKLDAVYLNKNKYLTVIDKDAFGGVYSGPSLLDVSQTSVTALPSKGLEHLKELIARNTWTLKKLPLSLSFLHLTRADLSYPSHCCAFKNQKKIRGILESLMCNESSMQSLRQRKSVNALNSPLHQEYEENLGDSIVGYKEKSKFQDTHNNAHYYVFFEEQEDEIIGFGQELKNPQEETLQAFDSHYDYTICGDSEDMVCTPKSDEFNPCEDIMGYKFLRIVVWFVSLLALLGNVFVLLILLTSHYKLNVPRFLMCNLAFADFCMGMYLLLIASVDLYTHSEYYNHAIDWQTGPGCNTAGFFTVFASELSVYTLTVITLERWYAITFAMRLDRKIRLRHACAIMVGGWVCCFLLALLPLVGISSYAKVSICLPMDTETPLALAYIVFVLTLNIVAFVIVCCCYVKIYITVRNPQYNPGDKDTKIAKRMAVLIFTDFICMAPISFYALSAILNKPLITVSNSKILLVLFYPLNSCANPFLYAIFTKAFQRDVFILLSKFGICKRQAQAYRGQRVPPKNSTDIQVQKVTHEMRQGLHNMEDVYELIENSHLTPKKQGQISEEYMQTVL

CCSC(=O)N1CCCCCC1
26.5 µM (active) and inactive: Potency [5]
inactive: Potency [1] | Potency [2] | Potency [3] | Potency [4] | Potency [6] | Potency [7] | Potency [8] | Potency [9] | Potency [10] | Potency [11] | Potency [12] | outcome [13] | Potency [14] | Potency [15] | activity change, positive = activation ([16]; at 92.4 µM (top of the series)) -10.2% and -0.0309% | outcome [17] | Potency [18] | Potency [19]

Cl[C@H]1OCCO[C@@H]1Cl
inactive: Potency [1] | Potency [2] | Potency [3] | Potency [4] | Potency [5] | Potency [6] | Potency [7] | Potency [8] | Potency [9] | Potency [10] | Potency [11] | Potency [12] | outcome [13] | Potency [14] | Potency [15] | activity change, positive = activation ([16]; at 92.4 µM (top of the series)) -1.08% and -4.01% | outcome [17] | Potency [18] | Potency [19]

O=P1(NCCCl)OCCCN1CCCl (stereo unspecified)
inactive: Potency [1] | Potency [2] | Potency [3] | Potency [4] | Potency [5] | Potency [7] | Potency [8] | Potency [9] | Potency [10] | Potency [11] | Potency [12] | outcome [13] | Potency [14] | Potency [15] | activity change, positive = activation ([16]; at 42.5 µM (top of the series)) -0.35% | activity change, positive = activation ([16]; at 92.4 µM (top of the series)) 5.99% and 1.11% | outcome [17] | Potency [18] | Potency [19]

FC(F)(F)c1ccc(Cl)cc1
inactive: Potency [1] | Potency [2] | Potency [3] | Potency [4] | Potency [5] | Potency [6] | Potency [7] | Potency [10] | Potency [11] | Potency [12] | outcome [13] | Potency [14] | outcome [17] | Potency [18] | Potency [19]

OCC(O)CCl (stereo unspecified)
inactive: Potency [1] | Potency [2] | Potency [3] | Potency [4] | Potency [5] | Potency [6] | Potency [7] | Potency [10] | Potency [11] | Potency [12] | outcome [13] | Potency [14] | outcome [17] | Potency [18] | Potency [19]

CNCC(O)c1ccc(O)cc1 (stereo unspecified)
inactive: outcome [20] | Potency [1] | Potency [2] | Potency [3] | Potency [4] | Potency [5] | Potency [6] | Potency [7] | Potency [8] | Potency [9] | Potency [10] | Potency [11] | Potency [12] | outcome [13] | Potency [14] | Potency [15] | activity change, positive = activation ([16]; at 42.5 µM (top of the series)) 12.7% | activity change, positive = activation ([16]; at 92.4 µM (top of the series)) 2.21% | outcome [17] | Potency [18] | Potency [19]

ClC(Cl)c1ccccc1
inactive: Potency [1] | Potency [2] | Potency [3] | Potency [4] | Potency [5] | Potency [6] | Potency [7] | Potency [8] | Potency [9] | Potency [11] | Potency [12] | outcome [13] | Potency [14] | Potency [15] | activity change, positive = activation ([16]; at 92.4 µM (top of the series)) 8.64% and 1.48% | outcome [17] | Potency [18] | Potency [19]
